# Shown is part of a subset that was picked to be rich in the strongest signals.
# B1: Na-CTL-1 (Necator americanus) (protein)
# chain: MQRSFLLLLVVLAGAWAVNTTIPLKLMGGFTPMKYQCVGRVSDIWADVLFLIESSDMITKSGFRQVIAFITATTKKMTIGQDEKQTRVGFITYGEEAKLIYDLDHWRSTEKLSDLVQKIPYVKSSGTNIAAAIALANKVFNSPTHRPNVPKVMVIVANGLKKGSQNPIPVATAFKDFGGIIITIEYTQYDNIQVPILKKIASEGYNIRSNDEDFSVRTLTNMLLQANCFCPDHYVPFRVNNPEFGCFVTAKIPSMWRDAAEMCRAVEEGKLVKVENEEKAAFIMKLVGPKKEAWIGLRYYGNKFQWTDGTKLNADDFNLWPEDIKELNGPHCVSMYQDQKDKKYYWRAGKCLEDMRYVCEVQPCSASNYCSEPVFMYRQKHRALLPAPPPPPN
# Tests used:
# Assay in all cases: glycan array binding signal (z-score within array); higher = stronger binding
# Settings in all cases: glycan notation: IUPAC condensed, linker removed
# GalNAc(b1-4)GlcNAc = molecular target: GalNAc(b1-4)GlcNAc
# Summary of the method: (§1)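 Glycan array data came from 3228 arrays in the Consortium for Functional Glycomics database, and only arrays with an available protein sequence were kept. Glycan names were put into IUPAC-condensed notation, and columns mapping to the same glycan were averaged. The binding signal is a within-array Z-score, averaged across arrays of one protein sequence run at different concentrations or buffers and across linkers. A negative Z-score can be read as non-binding.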
# [1] = molecular target: Glc(a1-4)Glc(a1-4)Glc(a1-4)Glc
# Summary of the method: as §1
# [2] = molecular target: GlcNAc(b1-2)[GlcNAc(b1-4)]Man(a1-3)[GlcNAc(b1-4)][GlcNAc(b1-2)[GlcNAc(b1-6)]Man(a1-6)]Man(b1-4)GlcNAc(b1-4)[Fuc(a1-6)]GlcNAc
# Summary of the method: as §1
# [3] = molecular target: GlcNAc(b1-3)Gal(b1-4)GlcNAc
# Summary of the method: as §1
# [4] = molecular target: GlcNAc(b1-3)Gal(b1-4)GlcNAc(b1-3)Gal(b1-4)GlcNAc(b1-3)Gal(b1-4)GlcNAc(b1-2)[GlcNAc(b1-3)Gal(b1-4)GlcNAc(b1-3)Gal(b1-4)GlcNAc(b1-3)Gal(b1-4)GlcNAc(b1-6)]Man(a1-6)[GlcNAc(b1-3)Gal(b1-4)GlcNAc(b1-3)Gal(b1-4)GlcNAc(b1-3)Gal(b1-4)GlcNAc(b1-2)Man(a1-3)]Man(b1-4)GlcNAc(b1-4)[Fuc(a1-6)]GlcNAc
# Summary of the method: as §1
# [5] = molecular target: GlcNAc(b1-3)[GlcNAc(b1-6)]Gal(b1-4)GlcNAc
# Summary of the method: as §1
# [6] = molecular target: Man(a1-2)Man(a1-2)Man(a1-3)Man
# Summary of the method: as §1
# [7] = molecular target: Man(a1-2)Man(a1-3)[Man(a1-6)]Man(a1-6)[Man(a1-2)Man(a1-3)]Man(b1-4)GlcNAc(b1-4)GlcNAc
# Summary of the method: as §1
# Man(a1-6)Man = molecular target: Man(a1-6)Man
# Summary of the method: as §1
# [8] = molecular target: Neu5Ac(a2-3)Gal(b1-3)GalNAc(b1-4)[Neu5Ac(a2-3)]Gal(b1-4)Glc
# Summary of the method: as §1
# [9] = molecular target: Neu5Ac(a2-3)Gal(b1-3)[Fuc(a1-4)]GlcNAc(b1-3)Gal(b1-3)[Fuc(a1-4)]GlcNAc
# Summary of the method: as §1
# Neu5Ac(a2-3)Gal(b1-4)Glc = molecular target: Neu5Ac(a2-3)Gal(b1-4)Glc
# Summary of the method: as §1
# [10] = molecular target: Neu5Ac(a2-3)[GalNAc(b1-4)]Gal(b1-4)GlcNAc
# Summary of the method: as §1
# Neu5Ac(a2-6)Gal(b1-4)Glc = molecular target: Neu5Ac(a2-6)Gal(b1-4)Glc
# Summary of the method: as §1
# [11] = molecular target: Neu5Ac(a2-6)Gal(b1-4)GlcNAc(b1-2)Man(a1-3)[Neu5Ac(a2-6)Gal(b1-4)GlcNAc(b1-2)Man(a1-6)]Man(b1-4)GlcNAc(b1-4)[Fuc(a1-6)]GlcNAc
# Summary of the method: as §1
# [12] = molecular target: Neu5Ac(a2-6)GlcNAc(b1-4)GlcNAc(b1-4)GlcNAc
# Summary of the method: as §1
# [13] = molecular target: Neu5Ac(a2-8)Neu5Ac(a2-8)Neu5Ac(a2-3)Gal(b1-4)Glc
# Summary of the method: as §1
binder,measurement,setting,value
B1,glycan array binding signal (z-score),GalNAc(b1-4)GlcNAc,1.86
same,glycan array binding signal (z-score),[1],-0.045
same,glycan array binding signal (z-score),[2],-0.111
same,glycan array binding signal (z-score),[3],-0.383
same,glycan array binding signal (z-score),[4],1.69
same,glycan array binding signal (z-score),[5],-0.476
same,glycan array binding signal (z-score),[6],0.039
same,glycan array binding signal (z-score),[7],0.06
same,glycan array binding signal (z-score),Man(a1-6)Man,-0.528
same,glycan array binding signal (z-score),[8],0.065
same,glycan array binding signal (z-score),[9],-0.347
same,glycan array binding signal (z-score),Neu5Ac(a2-3)Gal(b1-4)Glc,2.35
same,glycan array binding signal (z-score),[10],-0.222
same,glycan array binding signal (z-score),Neu5Ac(a2-6)Gal(b1-4)Glc,-0.543
same,glycan array binding signal (z-score),[11],0.041
same,glycan array binding signal (z-score),[12],1.95
same,glycan array binding signal (z-score),[13],-0.34

# Reference: the supplement of paper PMC8728848
